This is an account of results in PubChem BioAssay.

In one assay the target is Albumin (Bos taurus) (UniProt P02769). Briefly: bovine serum albumin binders on microarray, profiling panel, artefact control for SMM control protein annotation, biochemical, small-molecule microarray, Alexa647 label, 635/667 nm fluorescence (AID 1118).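 Further: score merges 667 nm emission intensity and signal-to-noise per printed compound spot.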 Conditions: BSA-A647 binding, fluorescence 635 nm, higher = more signal.
Chain of Albumin (Bos taurus) (P02769 whole entry, looked up): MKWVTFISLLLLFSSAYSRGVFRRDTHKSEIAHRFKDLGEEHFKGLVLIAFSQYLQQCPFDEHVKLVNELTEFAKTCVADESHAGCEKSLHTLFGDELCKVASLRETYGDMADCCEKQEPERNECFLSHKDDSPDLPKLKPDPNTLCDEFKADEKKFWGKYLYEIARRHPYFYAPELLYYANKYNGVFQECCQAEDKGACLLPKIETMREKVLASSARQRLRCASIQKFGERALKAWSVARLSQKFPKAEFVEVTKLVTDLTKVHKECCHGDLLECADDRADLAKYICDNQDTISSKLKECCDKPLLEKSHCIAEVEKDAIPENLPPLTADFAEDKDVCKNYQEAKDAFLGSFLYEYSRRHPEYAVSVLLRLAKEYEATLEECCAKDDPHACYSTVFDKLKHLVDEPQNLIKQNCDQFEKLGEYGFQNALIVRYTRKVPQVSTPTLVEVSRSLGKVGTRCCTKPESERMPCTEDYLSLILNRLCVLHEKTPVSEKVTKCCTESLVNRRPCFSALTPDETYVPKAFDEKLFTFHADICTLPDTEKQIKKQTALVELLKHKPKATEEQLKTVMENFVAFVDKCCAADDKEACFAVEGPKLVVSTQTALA
The nature of assay [1]: small-molecule microarray binders of probe aXIP, primary screen, biochemical, NeuroSMM set, 635/667 nm fluorescence (AID 1119).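 Further: probe is the protein aXip251-270 applied at 1 µg/mL to compound-printed slides; binding of probe to printed compounds measured as 667 nm fluorescence plus signal to noise.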 Conditions: higher = more signal, called active from +8 up or from −8 down.
Assay [2] is described as follows: small-molecule binders of probe aNOTCH3, primary screen, biochemical, small-molecule microarray, 635/667 nm fluorescence (AID 1120).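 Further: probe is a biotin-tagged antibody raised against NOTCH3 rather than NOTCH3 protein; score merges spot fluorescence near 667 nm with spot signal to noise.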 Particulars: higher = more signal.
Assay [3] can be described thus: small-molecule binders of probe aNOTCH2, primary screen, biochemical, small-molecule microarray, 635/667 nm fluorescence (AID 1121).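 Further: score merges feature fluorescence read at 667 nm with its signal to noise.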 Particulars: higher = more signal.
In assay [4] the target is Carbonic anhydrase 2 (Homo sapiens) (UniProt P00918). Description: CAII small-molecule binders, profiling panel, biochemical, small-molecule microarray, Alexa647-labelled CAII (AID 1122). Particulars: CAII-A647 binding fluorescence, higher = more signal.
A short description of assay [5]: COS7 lysate on small-molecule microarray, probe aHis, 635 nm (AID 1123).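 Further: z-score combines 667nm fluorescence intensity with signal-to-noise per printed compound spot.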 Particulars: COS7 cell lysate, fluorescence, higher = more signal.
The nature of assay [6]: compound binding in COS7 lysate, probe aLAP1, primary screen, cell lysate, small-molecule microarray (AID 1124).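 Further: lysate comes from COS7 cells expressing LAP1 and is applied at 0.3 µg/mL; score merges spot fluorescence near 667 nm with signal-to-noise over triplicate slides.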 Conditions: probe aLAP1, fluorescence, higher = more signal.
A further assay concerns Sam68 (KHDRBS1). Briefly: Sam68 small-molecule binders, primary screen, biochemical, small-molecule microarray, 635 nm fluorescence (AID 1125).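 Further: score merges 667 nm channel intensity with signal to noise over triplicate slides.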 Particulars: small-molecule microarray binding, higher = more signal.
In assay [7] the test system is Chordin-like protein 2 (CHRDL2). Description: CHRDL2 small-molecule binders, primary screen, biochemical, small-molecule microarray, 635 nm fluorescence (AID 1126).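 Further: printed compound slides probed with Chrdl2 protein at 4 µg/mL for 1 h at 4 C; score merges 667 nm emission intensity with signal to noise over three replicate slides.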 Particulars: small-molecule microarray binding, fluorescence 635 nm; higher = more signal.
The target in assay [8] is Concanavalin-A (Canavalia ensiformis) (UniProt P02866). Briefly: ConA small-molecule binders, primary screen, artefact control for SMM control protein annotation, biochemical, small-molecule microarray, Alexa647 label, 635 nm (AID 1127).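 Further: z combines 667 nm emission intensity with signal-to-noise across three replicate slides.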 Particulars: ConA-A647 binding fluorescence, higher = more signal.
Chain of Concanavalin-A (Canavalia ensiformis) (P02866 whole entry, looked up): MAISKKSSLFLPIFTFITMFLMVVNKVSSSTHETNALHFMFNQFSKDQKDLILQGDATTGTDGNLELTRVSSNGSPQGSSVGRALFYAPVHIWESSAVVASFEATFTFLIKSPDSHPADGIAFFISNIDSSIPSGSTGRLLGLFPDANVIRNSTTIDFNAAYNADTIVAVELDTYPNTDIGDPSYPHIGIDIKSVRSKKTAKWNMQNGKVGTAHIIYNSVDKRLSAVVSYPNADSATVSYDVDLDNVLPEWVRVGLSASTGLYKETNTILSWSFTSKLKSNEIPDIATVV

The structures appear in SMILES notation. The source made the active and inactive calls.

For the compound `CCc1cc2c(nc1CC)CCN(CCC(C)=NO[C@@H](C)c1cn([C@H](CO)Cc3ccccc3)nn1)C2`, the composite z-score with Albumin (Bos taurus) was -0.0957; in assay [2], -0.0072; in assay [3], -0.0956; in assay [4], 0.317; in [5] it was -0.0909; in assay [6], 0.12. The composite z-score with Sam68 (KHDRBS1) was -0.0161; in assay [7], 0.231; in assay [8], 0.0209. For the same compound, in assay [1], the composite Z-score is 0.117 (inactive).
Consider `COCOc1ccc(Br)cc1C(=O)[C@@H]1O[C@H]1c1cccc(OC)c1`, for which the composite z-score with Albumin (Bos taurus) is 0.591; in [2] it was -0.122; in assay [3] it was -0.108; in assay [4] it was 0.041; in assay [5] it was 0.696; in assay [6], 0.0365. For the same compound, the figures for the composite z-score (in the assay on Sam68 (KHDRBS1); in assay [7]; in assay [8]) were -0.395, 0.589 and -1.26, respectively. Further, in assay [1], the composite Z-score is 0.374 (inactive).
`O=C(NN=C1C[C@@H](O)[C@@H](O)[C@@H]2[C@@H]3C(=O)N(C[C@@H]4CCCO4)C(=O)[C@@H]3CC[C@H]12)OCc1ccccc1`: the composite z-score in the assay with Albumin (Bos taurus) is 0.534; in assay [2], 0.0522; in assay [3] it was -0.0081; in assay [4], -0.273; in [5] it was 0.109; in assay [6] it was -0.0716. Also, the composite z-score in the assay with Sam68 (KHDRBS1) was -0.534; in [7], -0.187; in [8], 0.305. Further, in assay [1], the composite Z-score was 0.42 (inactive).
As for `COc1cc(O)c(C(=O)C=Cc2ccc3c(c2)OCO3)c(OC)c1`, the composite z-score is 0.0618 with Albumin (Bos taurus); -0.0647 in assay [2]; -0.134 in assay [3]; -0.337 in [4]; -0.932 in [5]; -0.185 in assay [6]. Further, the composite z-score in the assay on Sam68 (KHDRBS1) was -1.93; in assay [7] it was 0.102; in [8], 1. Moreover, in assay [1], the composite Z-score is -0.024 (inactive).
As to `COC(=O)[C@@H]1CC[C@H](C)[C@@H](c2ccc(C)cc2)N1C(=O)c1ccc(C=NO[C@H](C)c2cn([C@H](CO)Cc3ccccc3)nn2)cc1`, the composite z-score with Albumin (Bos taurus) was 0.279; in assay [2] it was 0.217; in assay [3], 0.111; in [4], 0.233; in assay [5], -0.141; in [6], 0.452. The composite z-score in the assay with Sam68 (KHDRBS1) was found to be 1.02; in assay [7], 0.684; in [8] it was 0.653. For the same compound, the composite Z-score in assay [1] was 0.402 (inactive).
Consider `CCOC(=O)[C@H](CC(C)C)NC(=O)CCC1CC(OC(=O)NCc2cccc3ccccc23)CC2(CCCC(COC(=O)NCCCN3CCCC3=O)O2)O1` (stereo not given in full), for which the composite z-score was 0.247 with Albumin (Bos taurus); -0.0328 in assay [2]; -0.108 in assay [3]; 0.581 in assay [4]; 0.444 in [5]; -0.0183 in assay [6]. For the same compound, the figures for the composite z-score (in the assay with Sam68 (KHDRBS1); in assay [7]; in assay [8]) were 1.29, 0.256 and 0.832, respectively. In addition, the composite Z-score in assay [1] was -0.122 (inactive).
In the case of `CCCNC(=O)OC[C@H]1O[C@H](CCON=C(C)CCC(=O)OC[C@H]2O[C@H](c3ccccc3)C=C[C@@H]2Oc2ccc(OC)cc2)C=C[C@@H]1Oc1ccc(OC)cc1`, the composite z-score was 0.161 with Albumin (Bos taurus); -0.0762 in assay [2]; -0.14 in assay [3]; -0.459 in [4]; -0.528 in assay [5]; -0.155 in assay [6]. The composite z-score was -1.25 in the assay on Sam68 (KHDRBS1), -0.181 in [7] and -0.721 in assay [8]. For the same compound, the composite Z-score in assay [1] was -0.0662 (inactive).
In the case of `CCOC(=O)[C@H](CC(C)C)NC(=O)CCC1CC(OC(=O)NCc2ccc3c(c2)OCO3)CC2(CCCC(COC(=O)NCC3CCCCC3)O2)O1` (stereo not given in full), the composite z-score was 0.235 in the assay with Albumin (Bos taurus); 0.31 in assay [2]; -0.207 in assay [3]; 0.368 in assay [4]; 0.636 in assay [5]; 0.244 in assay [6]. Moreover, the composite z-score turned out to be 1.32 in the assay with Sam68 (KHDRBS1), 0.567 in assay [7] and 0.512 in assay [8]. Further, the composite Z-score in [1] was 0.189 (inactive).
For the compound `CC(C)CON=C1C[C@@H](O)[C@@H](O)[C@@H]2[C@@H]3C(=O)N(Cc4ccc5c(c4)OCO5)C(=O)[C@@H]3CC[C@H]12`, the composite z-score with Albumin (Bos taurus) is 0.768; in [2] it was -0.0288; in [3], -0.115; in [4], 0.625; in assay [5], 0.676; in assay [6], -0.358. Also, the composite z-score came to 1.34 with Sam68 (KHDRBS1), 0.0987 in assay [7] and 0.957 in assay [8]. In addition, the composite Z-score in assay [1] is -0.275 (inactive).
As for `CCOC(=O)[C@H](CC(C)C)NC(=O)CCC1CC(OC(=O)NCc2ccc3c(c2)OCO3)CC2(CCCC(COC(=O)NCc3cccc(C(F)(F)F)c3)O2)O1` (stereo not given in full), the composite z-score was -0.232 in the assay with Albumin (Bos taurus); -0.136 in assay [2]; -0.169 in [3]; 0.284 in assay [4]; 0.292 in [5]; -0.37 in assay [6]. In addition, the composite z-score with Sam68 (KHDRBS1) is 0.119; in assay [7] it was 0.192; in [8], 0.0441. The composite Z-score in [1] was -0.104 (inactive).
For the compound `COc1cccc([C@H]2Oc3ccc(OC)cc3C(=NOC[C@@H](O)COCc3ccco3)[C@@H]2O)c1`, the composite z-score was -0.859 with Albumin (Bos taurus); -0.235 in assay [2]; -0.0942 in assay [3]; -1.02 in assay [4]; -1.34 in [5]; -0.446 in assay [6]. The composite z-score in the assay on Sam68 (KHDRBS1) was -2.24; in assay [7], 0.655; in assay [8], -3.36. The composite Z-score in assay [1] was -0.874 (inactive).
On to `C#CCCCON=C1[C@H]2CCn3c(=O)n(C)c(=O)n3[C@H]2[C@H](O)[C@@H]2O[C@H]12`, for which the composite z-score with Albumin (Bos taurus) is -0.213; in [2] it was -0.0304; in assay [3] it was -0.169; in assay [4], -0.053; in [5], 0.0971; in assay [6], 0.723. Besides, the composite z-score in the assay with Sam68 (KHDRBS1) turned out to be 0.406; in [7], 0.833; in assay [8], 0.543. Further, in assay [1], the composite Z-score was -0.496 (inactive).
Turning to `CCN1C(=O)[C@H]2[C@H]3[C@H](O)[C@H](O)CC(=NOC[C@H]4O[C@H](c5ccccc5)C=C[C@@H]4Oc4ccc(OC)cc4)[C@@H]3CC[C@H]2C1=O`, the composite z-score is 0.741 in the assay with Albumin (Bos taurus); 0.0311 in [2]; -0.0274 in assay [3]; 0.353 in assay [4]; 0.383 in [5]; 0.106 in [6]. Further, the composite z-score in the assay with Sam68 (KHDRBS1) was 1.16; in assay [7], 0.514; in assay [8] it was 0.817. Moreover, the composite Z-score in assay [1] was 0.246 (inactive).
